The nature of assay [1]: AP1 Signaling Pathway (AID 357).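 Also: ME-180 reporter cells stimulated with EGF at its EC50 level; % is scaled to controls: 0 for no effect and ±100 for the full control effect.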 As to conditions: ME-180 AP-1-bla reporter, EGF-induced, beta-lactamase ratio, 5 h. The essentials:
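AP-1-bla ME-180 cells, Opti-MEM + 0.5% dialyzed FBS, plated overnight 37 °C. Cpd titration + EC50 EGF, 5 h 37 °C. CCF4 2.5 h RT; ex 405, em 460/530 ratio → %activity, AC50.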

For assay [2], the target named is Cytochrome P450 1A2 (Homo sapiens) (UniProt P05177). Kind of assay: p450-cyp1a2 (AID 410; calls by dose curve; also: potency is read from the fitted curve at half-maximal effect;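 as to activity change, negative = inhibition: -100% = full effect of reference inhibitor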). As to conditions: recombinant CYP1A2, luciferin-ME demethylation, luminescence; series mostly up to 57 µM. The essentials:
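Luminescent readout of luciferin formed from Luciferin-ME by human CYP1A2; data normalized against complete inhibition by 57 uM furafylline. Enzyme 20nM, substrate 100uM at Km, 100mM KPO4 buffer, 60 min reaction at room temperature.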

The nature of assay [3]: NFAT Signaling Pathway (AID 444).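 Also: carbachol stimulus at about its EC50 of 1 µM final; % is scaled to controls: 0 for no effect and ±100 for the full control effect.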 Particulars: Jurkat NFAT-bla M1, carbachol, beta-lactamase ratio, 5 h. In a few lines: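 Jurkat cells with NFAT-driven β-lactamase reporter and co-expressed M1 receptor, stimulated with carbachol (final 1 uM, ~EC50), compound titration, 5 h at 37 °C. CCF4 loaded 1 h at RT; 460/530 nm ratio gave %activity and AC50.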
Assay [4] can be described thus: Stat Signaling Pathway (AID 446).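 Also: ME-180 cervical cancer cells given 40 pM IL-6 alongside compound; SIE-controlled beta-lactamase reporter measured as 460/530 nm FRET emission ratio; % is scaled to controls: 0 for no effect and ±100 for the full control effect.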 Particulars: ME-180 (cervical carcinoma) SIE beta-lactamase reporter, IL-6 stimulated, 5 h; series mostly up to 17.2 µM. The essentials: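 IL-6/STAT signaling read in ME-180 cells via an SIE beta-lactamase reporter. Stimulus was 40 pM IL-6 (its AC50) for 5 hrs, so both activation and inhibition register.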
The target of assay [5] is Glucocorticoid receptor (Homo sapiens) (UniProt P04150). The assay is described as follows: GR-EFC Redistribution (AID 451; calls by dose curve; also: potency is read from the fitted curve at half-maximal effect). Particulars: CHO-K1 GR-EFC translocation, beta-gal luminescence, 2 h. In a few lines: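 CHO-K1 cells expressing nuclear EA and GR-ED fragments of b-gal; compounds titrated up to 46 uM final, 2 h at 37 C. GR nuclear translocation read as complemented b-gal luminescence after 1 h RT detection.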

The nature of assay [6]: Cell Viability - BJ (AID 421; calls by dose curve;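 also: potency is read from the fitted curve at half-maximal effect; cells exposed to compound for 40 hours at 37 °C before readout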). Particulars: BJ fibroblast viability, qHTS. The essentials: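 Quantitative HTS: ATP depletion in BJ cells after 40 hr compound exposure in complete culture medium, detected with CellTiter-Glo; AC50 from standard Hill fits.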
The nature of assay [7]: Cell Viability - Jurkat (AID 426;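 active = dose-dependent loss of cell ATP signal giving a full or clear fitted curve, ranked by lower potency value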; also: potency is read from the fitted curve at half-maximal effect). As to conditions: qHTS. The essentials:
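qHTS, 1536-well; Jurkat E6-1, 5000 cells/well, complete medium; cpd 40 hr, 37 °C; CellTiter-Glo 20 min RT; luminescence. AC50 by Hill fit.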

A short description of assay [8]: Cell Viability - Hek293 (AID 427;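 active = compounds whose dose-response curve shows a full or clear partial loss of cell viability, called from curve shape rather than a numeric limit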;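 also: potency is read from the fitted curve at half-maximal effect; cells exposed to compound for 40 hours at 37 °C before reading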). Particulars: qHTS. The essentials: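 AC50 values derive from Hill-modelled concentration-response of ATP-based luminescence, normalized between DMSO-only and 100 uM tamoxifen controls. Cells were exposed in complete culture medium for 40 hr at 37 °C before detection.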
Assay [9] in a line: Cell Viability - HepG2 (AID 433; calls by dose curve;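 also: potency is read from the fitted curve at half-maximal effect; potency for ATP loss meaning cytotoxicity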). Particulars: qHTS. In a few lines:
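HepG2 hepatocellular carcinoma cells (1500/well) were treated with compounds for 40 h at 37 °C in complete medium; intracellular ATP was read by CellTiter-Glo luminescence. Data were normalized to DMSO and 100 uM tamoxifen, and AC50 came from Hill fits.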
(In qHTS, concentration-response curves come from the screen itself.)

The nature of assay [10]: Cell Viability - MRC5 (AID 434; calls by dose curve;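 also: potency is read from the fitted curve at half-maximal effect; potency reflects cytotoxicity seen as loss of intracellular ATP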). Particulars: MRC5 lung fibroblast viability, qHTS. In a few lines: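 MRC5 normal human lung fibroblasts, 1500 cells/well, exposed to compound for 40 hr at 37 C. Cellular ATP was read by CellTiter-Glo luminescence; data normalized to DMSO and 100 uM tamoxifen, with AC50 from Hill fits.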
Assay [11] is described as follows: Cell Viability - SK-N-SH (AID 435; calls by dose curve;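 also: potency is read from the fitted curve at half-maximal effect; compound exposure lasted 40 h at 37 °C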). Particulars: SK-N-SH neuroblastoma cell viability qHTS. The essentials:
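SK-N-SH human neuroblastoma cells (1500/well) were exposed to compounds in complete medium for 40 h at 37 °C, and intracellular ATP was then measured by CellTiter-Glo luminescence. AC50 was taken from Hill fits, normalized to DMSO and 100 uM tamoxifen.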

Assay [12] has as its target Glucocorticoid receptor (Homo sapiens) (UniProt P04150). The assay is described as follows: GR-GFP Redistribution (AID 450;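 active = compounds whose dose series gives a full or clear partial fitted curve of increased nuclear translocation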; also: potency is read from the fitted curve at half-maximal effect). As to conditions: U2OS GR-GFP nuclear translocation, laser cytometry, 2 h.
Assay [13] addresses Mitogen-activated protein kinase 10 (Mus musculus) (UniProt Q61831). Kind of assay: JNK3 AlphaScreen Assay (AID 530).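 Also: kinase came from lysate of stimulated human HepG2 cells; signal reports phosphorylation of biotinylated GST-cJun 1-79 at Ser73 with 10 µM ATP; % is scaled to controls: 0 for no effect and ±100 for the full control effect.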 Particulars: JNK3 lysate, c-Jun phosphorylation; series mostly up to 57.1 µM. In a few lines:
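Pre-activated (IL-1β/TNFα) JNK3 in HepG2 lysates phosphorylates biotin-GST-cJun(1-79), 10 uM ATP; anti-phospho-cJun(Ser73) AlphaScreen read at room temperature, pH 7.6 Tris buffer. Compounds pre-incubated 15 min as titrations.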
On the technique in general: In Alpha technology, singlet oxygen from a donor bead excites a nearby acceptor bead.

Assay [14] can be described thus: Cell Viability - N2a (AID 540; active = well fitted curve in the direction sought with a large enough effect; an effect the other way counts as inactive or inconclusive;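 also: plate controls were DMSO alone for no effect and tamoxifen control for full effect; nearly all actives have a fitted effect of over 45% in size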). Particulars: N2a mouse neuroblastoma cell viability; series mostly up to 92.2 µM. The essentials:
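Luminescent ATP signal (CellTiter-Glo, 20 min at room temperature) served as the viability read-out after N2a cells were treated with compounds for 40 hours at 37 °C. Concentration-response data were fitted to the Hill equation for AC50.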

Assay [15] can be described thus: Cell Viability - NIH 3T3 (AID 541; active = well fitted curve in the direction sought with a large enough effect; an effect the other way counts as inactive or inconclusive;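 also: plate controls were DMSO alone for no effect and tamoxifen positive control for full effect; nearly all actives have a fitted effect of over 25% in size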). As to conditions: NIH 3T3 cell viability, qHTS; activity change, negative = cytotoxicity: at 92.2 µM (top of the series). In a few lines: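 Luminescent ATP signal (CellTiter-Glo) served as the viability read-out after NIH 3T3 cells were exposed to compounds over a concentration range for 40 hr at 37 °C. Hill-equation modelling of concentration-response data gave AC50.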

Assay [16] is described as follows: Cell Viability - HUV-EC-C (AID 542; active = well fitted curve in the direction sought with a large enough effect; an effect the other way counts as inactive or inconclusive; also: % is scaled to controls: 0 for no effect and ±100 for the full control effect; nearly all actives have a fitted effect of over 35% in size). As to conditions: HUV-EC-C endothelial cell viability, qHTS; series mostly up to 92.2 µM. The essentials: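 qHTS cytotoxicity: HUV-EC-C, 1000 cells/well, 5 hr settle, compound 40 hr 37 °C, CellTiter-Glo, luminescence. AC50 via Hill equation.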
Assay [17] is described as follows: Cell Viability - H-4-II-E (AID 543; active = well fitted curve in the direction sought with a large enough effect; an effect the other way counts as inactive or inconclusive; also: % is scaled to controls: 0 for no effect and ±100 for the full control effect; nearly all actives have a fitted effect of over 35% in size). As to conditions: H-4-II-E rat hepatoma viability; series mostly up to 92.2 µM. In a few lines: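 Luminescent ATP signal (CellTiter-Glo) served as the viability read-out, with cytotoxicity seen as a concentration-dependent ATP drop. Cells were treated for 40 hours in complete medium. AC50 values derive from Hill-equation modelling.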

The nature of assay [18]: Cell Viability - SH-SY5Y (AID 544; active = well fitted curve in the direction sought with a large enough effect; an effect the other way counts as inactive or inconclusive;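 also: 0% = DMSO alone and -100% = 100 µM tamoxifen; nearly all actives have a fitted effect of over 55% in size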). As to conditions: SH-SY5Y neuroblastoma cell viability; series mostly up to 92.2 µM. The essentials:
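Luminescent ATP read-out (CellTiter-Glo) measures loss of viable SH-SY5Y neuroblastoma cells after 40 hr compound exposure at 37 °C. AC50 values derive from standard Hill modelling of qHTS concentration-response data.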

Assay [19] is described as follows: Cell Viability - Renal Proximal Tubule (AID 545; active = well fitted curve in the direction sought with a large enough effect; an effect the other way counts as inactive or inconclusive;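 also: 0% = DMSO only and -100% = 100 µM tamoxifen; nearly all actives have a fitted effect of over 40% in size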). As to conditions: renal proximal tubule cells viability, primary cells of rat origin; activity change, negative = cytotoxicity: at 91.7 µM (top of the series). The essentials: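 Primary rat renal proximal tubule cells (1000/well) were treated with compounds for 40 hr at 37 °C in complete medium. Intracellular ATP was measured by CellTiter-Glo luminescence, and AC50 values came from Hill-equation fits of concentration-response data.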

Where “and” joins values, the source holds several entries; their conditions need not be identical. Equal entries are not always repeated. A number with no mark means an inactive call. Records with an inconclusive call do not appear. Calls of active or inactive are those of the source. Unless noted, calls follow the shape of the dose curve; as a rule, active = well fitted curve in either direction with a large enough effect (not every such curve was filed as active); inconclusive = small, poorly fitted or top-dose-only effect, or another doubt; inactive = flat fitted curve, though single readings scatter.

Cytochrome P450 1A2 (Homo sapiens), sequence (P05177 whole entry, looked up): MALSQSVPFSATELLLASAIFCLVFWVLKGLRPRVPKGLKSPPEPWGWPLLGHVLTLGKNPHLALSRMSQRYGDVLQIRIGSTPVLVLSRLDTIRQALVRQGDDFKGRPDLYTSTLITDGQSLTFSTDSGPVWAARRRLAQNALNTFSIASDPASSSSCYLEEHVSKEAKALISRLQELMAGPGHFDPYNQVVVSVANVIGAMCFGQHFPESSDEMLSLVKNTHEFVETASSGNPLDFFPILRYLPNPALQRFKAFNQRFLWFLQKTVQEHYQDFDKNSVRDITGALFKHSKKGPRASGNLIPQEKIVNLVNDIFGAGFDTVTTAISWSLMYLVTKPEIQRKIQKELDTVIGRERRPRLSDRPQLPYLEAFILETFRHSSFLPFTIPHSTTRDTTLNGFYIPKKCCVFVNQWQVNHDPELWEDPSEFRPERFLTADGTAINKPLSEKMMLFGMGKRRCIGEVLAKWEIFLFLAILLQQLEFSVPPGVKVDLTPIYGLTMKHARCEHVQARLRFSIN
Glucocorticoid receptor (Homo sapiens), sequence (P04150 whole entry, looked up, the tested form may be a part): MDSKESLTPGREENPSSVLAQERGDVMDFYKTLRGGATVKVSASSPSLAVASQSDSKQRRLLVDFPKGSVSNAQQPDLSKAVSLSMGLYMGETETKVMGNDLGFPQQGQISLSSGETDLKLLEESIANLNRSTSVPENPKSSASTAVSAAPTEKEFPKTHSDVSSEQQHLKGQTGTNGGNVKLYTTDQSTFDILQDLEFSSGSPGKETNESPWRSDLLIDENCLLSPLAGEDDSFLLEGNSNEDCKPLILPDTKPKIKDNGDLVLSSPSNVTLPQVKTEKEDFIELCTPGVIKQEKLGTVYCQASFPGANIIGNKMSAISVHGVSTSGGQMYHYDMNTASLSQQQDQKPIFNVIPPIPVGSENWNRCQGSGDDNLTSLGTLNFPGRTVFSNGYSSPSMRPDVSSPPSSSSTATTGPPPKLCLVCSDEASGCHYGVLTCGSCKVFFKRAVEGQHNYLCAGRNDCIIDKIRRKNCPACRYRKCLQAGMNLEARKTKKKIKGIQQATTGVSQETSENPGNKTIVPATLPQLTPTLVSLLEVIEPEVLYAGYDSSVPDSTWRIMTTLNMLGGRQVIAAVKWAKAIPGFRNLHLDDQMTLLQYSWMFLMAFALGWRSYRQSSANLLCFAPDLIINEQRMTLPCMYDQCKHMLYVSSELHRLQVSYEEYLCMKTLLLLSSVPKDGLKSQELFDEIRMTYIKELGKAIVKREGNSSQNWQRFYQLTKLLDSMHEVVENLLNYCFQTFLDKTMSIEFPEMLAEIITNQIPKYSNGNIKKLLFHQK

For `CCN(CC)CCNC(=O)c1ccc(NC(C)=O)cc1`, the activity change, negative = inhibition in [1] (at 17.2 µM (top of the series)) is -5.32%; in assay [1] (at 38 µM (top of the series)) it was 9.43%; in assay [3] (at 17.2 µM (top of the series)) it was -13.8%; in assay [3] (at 38 µM (top of the series)), -8.68%. The Potency result in assay [2] is “inactive”. Also, the compound was classed as inactive in [4]. In assay [5], the Potency was > 46 µM.
`CCCCNC(=O)NS(=O)(=O)c1ccc(C)cc1`: the activity change, negative = inhibition in assay [1] (at 17.2 µM (top of the series)) is -5% and 1.1%; in [1] (at 38 µM (top of the series)) it was 6.49%; in assay [3] (at 17.2 µM (top of the series)), -4.27%; in [3] (at 38 µM (top of the series)), 12.5%. For the same compound, the Potency entry in [2], in assay [13], in [16], in assay [17] and in [18] was “inactive” throughout. Moreover, the Potency in assay [6], in [7], in assay [8], in assay [9], in assay [10] and in assay [11] was > 92 µM each time. In addition, the Potency in [12] is > 46 µM and > 20.6 µM; in [5], > 46 µM and > 20.6 µM. Also, the compound was classed as inactive in [4] and in [14]. In addition, the activity change, negative = cytotoxicity was -10.4% in [15] and -6.67% in assay [19].
With `O=C1NCN(c2ccccc2)C12CCN(CCCC(c1ccc(F)cc1)c1ccc(F)cc1)CC2`, the activity change, negative = inhibition in assay [1] (at 17.2 µM (top of the series)) is -2.84%; in [1] (at 38 µM (top of the series)), 1.17%. Also, the Potency in assay [2] is 12.6 µM (active); in assay [5], > 46 µM and > 20.6 µM. Further, in [4], the compound was called inactive. For the same compound, in [13], the Potency entry is “inactive”.
For `c1cnc(N2CCN(Cc3ccc4c(c3)OCO4)CC2)nc1`, the figures for the activity change, negative = inhibition in assay [1] (at 17.2 µM (top of the series)) and in assay [1] (at 38 µM (top of the series)) were -7.76% and 13.9%, respectively. Further, the Potency in [2] was 6.31 µM (active) and 3.16 µM (active) and 2 µM (active); in assay [12], > 46 µM and > 20.6 µM; in assay [5], > 46 µM and > 20.6 µM. The call in assay [4] was inactive. In assay [13], the Potency entry was “inactive”.
Consider `CCN(CC)CCNC(=O)c1cc(S(C)(=O)=O)ccc1OC`, for which the activity change, negative = inhibition in assay [1] (at 17.2 µM (top of the series)) is -0.734% and 2.54%; in assay [1] (at 38 µM (top of the series)) it was 5.15%; in assay [3] (at 17.2 µM (top of the series)) it was -6.77% and -21.4%; in [3] (at 38 µM (top of the series)), -5.52%. In addition, the Potency entry in [2] and in assay [13] was “inactive” each time. In assay [4], the call was inactive. Also, the Potency in assay [12] is > 46 µM and > 20.6 µM; in assay [5], > 46 µM and > 20.6 µM.
With `CN(C(=O)CCCOc1ccc2[nH]c(=O)ccc2c1)C1CCCCC1`, the activity change, negative = inhibition is -11.1% in [1] (at 38 µM (top of the series)) and -14.2% in assay [3] (at 38 µM (top of the series)). In addition, the Potency result in [2] and in assay [13] was “inactive” in each case. Besides, the compound was classed as inactive in assay [4]. For the same compound, the Potency in assay [5] was > 46 µM.
Turning to `C[C@]12CCC(=O)C=C1CC[C@@H]1[C@@H]2C(=O)C[C@@]2(C)[C@H]1CC[C@]2(O)C(=O)CO`, the activity change, negative = inhibition was 7.64% in assay [1] (at 17.2 µM (top of the series)) and -6.84% in [3] (at 17.2 µM (top of the series)). Further, in assay [4], the compound was classed as inactive.

(Values after PubChem BioAssay (NCATS).)
